# Reference: PubChem BioAssay AID463173 (ICCB-Longwood Screening Facility, Harvard Medical School, 2010)
# About 4,300 (8.3%) of roughly 52,000 compounds were called active. For the sample, actives were picked, then their nearest neighbours and some compounds at random. Values without a mark were called inactive. No stated cut-off is given here; in the data, active means survival mostly below about 52% (no sharp cut-off); inactive means mostly above about 56%.
# Tested on: DeltatarO mutant
# Assay: S. aureus survival, RN4220 and DeltatarO strains – OD600, teichoic acid synthesis inhibitors, primary screen (AID 463173)
# Conditions: S. aureus RN4220 wild type/DeltatarO growth, OD600, 18 h, stronger effect = lower value, screened at 18.75 µg/mL (by protocol)
row,SMILES,survival
1,CC(=O)c1cc2c(cc1N/C(=N/S(=O)(=O)c1ccc(Br)cc1)c1ccccc1)OCO2,69%
2,COc1cccc(-c2ccc3c(N)c(C(=O)c4ccc(Br)cc4)sc3n2)c1,28% (active)
3,COc1ccc(Cl)cc1NC(=O)CSC1=Nc2ccccc2C2=NC(CC(=O)NCc3ccc4c(c3)OCO4)C(=O)N12 (configuration not stated),87%
4,O=C(CSCc1ccccc1Cl)N/N=C/c1ccco1,101%
5,CCc1ccc(NC(=O)CC2C(=O)OCCN2CC)cc1 (configuration not stated),5% (active)
6,CCOC(=O)c1ccccc1NC(=O)CSc1cc(C)[nH]c(=O)n1,88%
7,CC(=O)c1cccc(NC(=O)c2sc3nc4c(cc3c2N)CCCC4)c1,60%
8,CCOC(=O)C1CCN(C(=O)c2c(C)nn(-c3ccc(F)cc3)c2-n2cccc2)CC1,66%
9,CC(C)NC(=O)c1cc2c(Cl)nc3ccccc3c2s1,56%
10,Cc1ccc2nc(SCc3nc(-c4ccccc4C)no3)[nH]c2c1,25% (active)
11,Cc1c(-c2cccc(NC(=O)C(C)(C)C)c2)nc2ncccn12,79%
12,CCOc1ccc(-c2cc(C(=O)NCc3ccc(OCC)c(OC)c3)[nH]n2)cc1,85%
13,CC(C)c1ccc(NC(=O)C2CCC(CNS(=O)(=O)c3ccc4c(c3)CCCC(=O)N4)CC2)cc1 (configuration not stated),73%
14,CCCCSc1nc2sc3c(c2c(=O)n1-c1ccccc1C)CC(C)(C)OC3,48%
15,COc1ccc(-c2noc(CSc3nnc(-c4ccncc4)n3-c3ccc(C)cc3)n2)cc1OC,67%
16,Cc1nc2c(-c3ccc(F)cc3)c(C)nn2c(C)c1CCC(=O)NCc1ccc(Cl)cc1,96%
17,O=C(Nc1ccc(OC(F)(F)F)cc1)c1cc2c(=O)n3ccccc3nc2s1,87%
18,Cc1ccc(-c2nc(CS(=O)(=O)CC(=O)NCc3ccccc3Cl)c(C)o2)cc1,56%
19,CCN1/C(=C2/SC(=S)N(N)C2=O)Sc2ccccc21,77%
20,Cc1ccc(NC(=O)CSc2cn(CC(=O)N3CCCC3)c3ccccc23)cc1Cl,84%
21,O=C(CN1CCC(NC(=O)Nc2ccccc2-c2ccccc2)CC1)NCc1ccco1,78%
22,CCOC(=O)CSc1nc2sc3c(c2c(=O)n1-c1ccc(OC)cc1)CC(C(C)C)OC3 (configuration not stated),73%

row,SMILES,survival
1,Cc1ccc(Nc2c(-c3cccnc3)nc3ccc(Cl)cn23)cc1,83%
2,COc1cccc(C(=O)Nc2nc(-c3nnn(-c4ccccc4C(F)(F)F)c3C)ns2)c1,87%
3,CCc1nnc(SCc2ccc(F)cc2Cl)c2cc3sccc3n12,80%
4,O=C(CSc1nc2ccccc2n1Cc1ccccc1)NCc1ccccc1,95%
5,CCc1c(C)sc2c1CCN(C(=O)Nc1ccccc1C(=O)OC)C2c1ccc(OC)cc1 (configuration not stated),92%
6,Cc1ccc(NC(=O)C2CCN(c3nnc(C)c4c(C)n(-c5ccccc5)nc34)CC2)cc1Cl,71%
7,COc1ccc(C(=O)N(Cc2cc(OC)c(OC)c(OC)c2)CC2CCCO2)cc1 (configuration not stated),48%
8,Cc1ccc2c(C)c(C(=O)N(Cc3ccc(N(C)C)cc3)Cc3ccco3)oc2c1C,87%
9,CCn1cc(C2N3CC4(CC)CN2CC(CC)(C3)C4=O)c2ccccc21 (configuration not stated),73%
10,COc1ccc(OC)c(CNC(=O)CCCn2c(=O)c3cccn3c3cccnc32)c1,97%
11,O=C(NCCc1nc2ccccc2n1CCCOc1ccc(Cl)cc1)C1CCCCC1,24% (active)
12,COc1cc(C2CC(=O)N(Cc3cccc(F)c3)c3ccccc3S2)cc(OC)c1OC (configuration not stated),103%
13,O=C(CCCc1nc(-c2ccc(Cl)cc2)no1)NCc1ccco1,54%
14,CCOc1ccc(NC(=O)c2cnn(-c3ccccc3)c2-n2cccc2)cc1,71%
15,CCCn1c2ccccc2c2cnn(CC(=O)NCCCN3CCCCC3)c(=O)c21,94%
16,O=C(Nc1ccccc1F)NC1CCN(Cc2nnnn2Cc2ccc(F)cc2)CC1,96%
17,Cc1ccc(-n2ncc3c(NCCc4ccccc4)ncnc32)cc1Cl,65%
18,CCn1cc2nc(SCc3cc(C)ccc3C)n(Cc3ccc(C)cc3)c(=O)c2n1,69%
19,CCc1cccc(NC(=O)c2cc(-c3ccccc3)n[nH]2)c1,90%
20,COC(=O)c1cccc(NC(=O)C2CCN(S(=O)(=O)Cc3ccccc3)CC2)c1C,77%
21,CS(=O)(=O)N(CC(=O)Nc1cccnc1)c1ccc(Cl)cc1,91%
22,O=C(NCc1cccc(Cl)c1)c1ccc(NC(=O)N2CCSc3ccccc32)cc1,57%

row,SMILES,survival
1,O=C(C1CC1)N1c2ccccc2Sc2ccccc21,73%
2,CN(C(=O)c1nn(C)c2c1CS(=O)(=O)c1ccccc1-2)c1cccc(Cl)c1,64%
3,Cc1ccccc1NC(=O)c1c(C)oc2ccc(O)c(CN3CCCC3)c12,80%
4,CC1=Nc2cc(C(=O)N3CCCCC3)ccc2Sc2ccc(C)cc21,48%
5,CC(=O)Nc1ccc(/C=C/c2nc(-c3ccccc3O)n(-c3ccccc3)n2)cc1,84%
6,CCOc1ccc(CNC(=O)c2ccc3c(c2)sc2nc(-c4ccccc4)cn23)cc1,74%
7,CC(=O)Nc1ccc(NC(=O)C(c2ccccc2)N2Cc3ccccc3C2=O)cc1 (configuration not stated),119%
8,COc1cccc(-c2cn3c(n2)sc2cc(C(=O)NCc4cccs4)ccc23)c1,57%
9,O=C(O)CCC(=O)Nc1ccncc1,92%
10,O=C(CSc1nc2ncccc2[nH]1)Nc1cc(F)ccc1F,86%
11,CCC(=O)N1c2ccccc2CC1C(=O)NCCN1CCN(c2cc(Cl)ccc2C)CC1 (configuration not stated),52% (active)
12,CCOC(=O)c1sc(N/C=C(\C#N)c2nc3cc(Cl)ccc3o2)c(C#N)c1C,81%
13,CC(C)N(C(=O)CSc1nnc(Cc2csc(Nc3ccccc3)n2)o1)C(C)C,69%
14,CC(=O)Nc1ccc(NC(=O)CN(C)S(=O)(=O)c2ccc3c(c2)CCCC(=O)N3)cc1,84%
15,COc1ccc(OC)c(C(=O)CN2C(=O)N(c3ccc(C)cc3)S(=O)(=O)c3ccccc32)c1,89%
16,CCOC(=O)c1c(C)[nH]c(CCC(=O)NCc2cccc(C)c2)c1C,70%
17,COc1ccccc1NC(=O)CSc1nnc2c3ccccc3n(C(C)C)c2n1,33% (active)
18,CCOc1ccc(NC(=O)CC2Nc3cccc4cccc(c34)NC2=O)cc1 (configuration not stated),37% (active)
19,COc1ccc(C(=O)Oc2ccc(C(c3c(C)[nH][nH]c3=O)c3c(C)[nH][nH]c3=O)cc2)cc1,80%
20,Cc1ccc2nc(Cl)c3cc(C(=O)N4CCCCC4)sc3c2c1,-8% (active)
21,CCOc1ccccc1CC1C(=O)Nc2ccc(Br)cc21 (configuration not stated),59%
22,Cc1cccc(C)c1NC(=O)C(=O)NCC(c1cccnc1)N1CCc2ccccc21 (configuration not stated),62%

row,SMILES,survival
1,COc1ccc(Cn2c(SCc3ccc(C(=O)NCc4ccc(C)cc4)cc3)nc3cccnc32)cc1,58%
2,O=C(NCc1ccccc1Cl)c1ccc(CS(=O)(=O)c2ccc(Br)cc2)o1,127%
3,Cc1ccccc1C(=O)NCC(c1cccnc1)N1CCc2ccccc21 (configuration not stated),44% (active)
4,CCCc1ccc(OC(C)c2nc(-c3ccc(-n4cccc4)cc3)no2)cc1 (configuration not stated),52% (active)
5,CC(=O)Nc1ccc(S(=O)(=O)NC2(C(F)(F)F)C(=O)Nc3c2c(=O)[nH]c(=O)n3-c2ccc(C)c(C)c2)cc1 (configuration not stated),81%
6,COc1ccc(Cl)cc1NC(=O)CSc1nc2ccccc2nc1N1CCCCC1,27% (active)
7,CCn1c2ccccc2c2cc(CN3CCN(Cc4cc(OC)c(O)c(OC)c4)CC3)ccc21,43% (active)
8,Cc1ccc(CNC(=O)CN(c2ccc(C(C)C)cc2)S(=O)(=O)c2c(C)n[nH]c2C)cc1,43% (active)
9,COc1ccc(C2Nc3ccccc3-n3c(-c4ccccc4)c4c(=O)n(C)c(=O)n(C)c4c32)cc1 (configuration not stated),79%
10,COc1ccc(C(=O)Nc2ccccc2-c2nc3ccccc3s2)cc1OC,7% (active)
11,CCCN1C(=O)c2ccccc2NC1c1cc(OC)c(OC)c(OC)c1 (configuration not stated),96%
12,COc1ccc(NC(=O)c2cc3c(C)nn(-c4ccccc4)c3s2)c(OC)c1,59%
13,O=C(C1CCC(Cn2c(=O)c3sccc3n(Cc3cccc(F)c3)c2=O)CC1)N1CCCCC1 (configuration not stated),92%
14,CCn1c(=O)c2cc(C(=O)Nc3cc(OC)c(OC)c(OC)c3)sc2c2ccccc21,41% (active)
15,CCSc1ncc(Cl)c(C(=O)Nc2nc3ccc(OC)cc3s2)n1,83%
16,O=C(CSc1nnnn1C1CCCC1)c1ccc2c(c1)OCCO2,70% (active)
17,CCCCOC(=O)c1ccc(NS(=O)(=O)c2c(C)nc3scc(C)n3c2=O)cc1,43% (active)
18,CCCCCCNC(=O)CCc1c(C)nc2nc(-c3cc(OC)cc(OC)c3)nn2c1C,57%
19,CCOC(=O)c1ccc(NC(=O)c2ccc3c(c2)c(C)c(C)n3Cc2ccc(F)cc2)cc1,91%
20,Cc1ccc(N(C(=O)Cn2nnc(-c3ccc(C)o3)n2)C(C(=O)NC2CCCCC2)c2ccc(F)cc2)c(C)c1 (configuration not stated),66%
21,Cc1ccc(CNC(=O)CSc2nc(=O)[nH]c3c2CCCC3)cc1,76%
